The values that follow come from PubChem BioAssay (NCATS).

Results filed as inconclusive are left out. A call without a number means that no potency is given here. Activity calls are given as the source filed them. Calls follow the shape of the full dose curve.

The assay deals with Estrogen receptor (Homo sapiens) (UniProt P03372). Briefly: qHTS assay for small molecule agonists of estrogen receptor alpha signaling (AID 588514). Also: nearly all actives have a fitted effect of over 70% in size. As to conditions: ER-alpha-UAS-bla HEK293, beta-lactamase ratio, 18 h; series mostly up to 76.8 µM. The source says: NIH Chemical Genomics Center [NCGC]
Sequence of Estrogen receptor (Homo sapiens) (P03372 whole entry, looked up): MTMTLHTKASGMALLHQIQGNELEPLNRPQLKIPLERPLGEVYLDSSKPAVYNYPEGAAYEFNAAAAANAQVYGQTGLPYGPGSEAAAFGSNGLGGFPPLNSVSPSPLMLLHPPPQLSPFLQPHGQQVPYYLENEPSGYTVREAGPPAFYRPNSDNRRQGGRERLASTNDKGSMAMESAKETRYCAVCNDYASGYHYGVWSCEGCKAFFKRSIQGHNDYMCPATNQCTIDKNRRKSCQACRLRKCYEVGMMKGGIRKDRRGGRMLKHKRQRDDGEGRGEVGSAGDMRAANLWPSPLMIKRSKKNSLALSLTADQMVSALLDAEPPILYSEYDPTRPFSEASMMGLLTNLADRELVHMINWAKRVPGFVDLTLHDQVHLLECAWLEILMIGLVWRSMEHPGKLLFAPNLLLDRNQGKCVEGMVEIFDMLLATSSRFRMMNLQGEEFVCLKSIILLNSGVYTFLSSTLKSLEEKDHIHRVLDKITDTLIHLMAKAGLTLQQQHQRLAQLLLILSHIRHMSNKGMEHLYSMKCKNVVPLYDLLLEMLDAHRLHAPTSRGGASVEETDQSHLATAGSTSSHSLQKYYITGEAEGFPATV
U.S. Environmental Protection Agency [EPA]
National Institutes of Environmental Health Sciences [NIEHS]
National Toxicology Program [NTP]
Estrogen receptor alpha (ER-alpha) is an important member of nuclear hormone receptors. ER-alpha plays important role in breast cancer as well as in other women's health issues. The majority of breast cancers is estrogen receptor (ER) positive and depends on estrogen for growth. There is also growing concern for some of environmental chemicals which may contribute the increasing the incidence of breast cancer. Therefore, it is important to understand the effect of environmental chemicals in ER-alpha signaling pathway.
NCGC Assay Protocol Summary
Using a beta-lactamase reporter-gene under control of the ER response element, a cell-based assay [ER-alpha-UAS-bla GripTiteTM cell-Based Assay from Invitrogen] was used to measure ER-alpha signaling pathway in agonist mode. ER-alpha-UAS-bla-GripTite HEK 293 cells were used with assay medium containing 2% charcoal/dextran treated FBS, 0.1 mM NEAA and 1 mM sodium pyruvate. Cells were cultured in this assay medium overnight in the flasks before the assay. The assay was performed in clear bottom black Greiner 1536-well plates. 17-beta-estradiol was used as a positive control in the screen. Library compounds were measured for their ability to either stimulate the reporter gene activity. Compounds were screened in a titration series in 1536-well format. […] Data was normalized relative to 17-beta-estradiol control (20 nM, 100%), and DMSO only wells (basal, 0%). Concentration-response titration points for each compound were fitted to the Hill equation yielding concentrations of half-maximal stimulation (EC50) and maximal response (efficacy) values.
qHTS protocol for ER-alpha beta-lactamase assay in agonist mode
[Step] [Parameter] [Value] [Description]
1. Reagent; 6 uL; 5000 cells/well
2. Incubation; 37 C for 4 hrs
4. Controls (17-beta-estradiol); 23 nL
- Dose response, start 1uM, 1:3 dilutions with duplicates
- Two columns with 20 and 0.5 nM (final) concentration.
5. Incubation; 37 C for 18 hrs
6. Detection reagent; 1 uL of CCF4-dye
7. Incubation; RT for 2 hrs
8. Detection; Fluorescence; Envision plate reader or Acumen plate reader
For `C[C@H]1O[C@H](OC2[C@@H](O)[C@@H](O)C(O)[C@H](O)[C@H]2O)[C@@H](N)C[C@@H]1N=C(N)C(=O)O` (stereo partly specified), the Potency result was “inactive”.

`COC(=O)c1ccccc1C(=O)OC`: the Potency result was “inactive”. Regarding `CC(C)OC(=O)Nc1ccccc1`, the Potency entry was “inactive”.

In the case of `CCOC(=O)c1ccccc1N`, the Potency result is “inactive”. The same measure for `Oc1c(Cl)c(Cl)c(Cl)c(Cl)c1Cl`: “inactive”; for `CCOP(=S)(OCC)SCSCC`: “inactive”; for `O=C1c2cccc(O)c2C(=O)c2c(O)cc(CO)cc21`: 20 µM (active). The same measure for `C[C@@H]1Cc2c(Cl)cc(C(=O)N[C@@H](Cc3ccccc3)C(=O)O)c(O)c2C(=O)O1`: 44.7 µM (active); for `CC(C)COC(=O)c1ccccc1C(=O)OCC(C)C`: “inactive”.

As to `CC(C)(c1ccc(OCC2CO2)cc1)c1ccc(OCC2CO2)cc1` (stereo unspecified), the Potency entry was “inactive”. Regarding `Cc1ccccc1O`, the Potency result is “inactive”.
